The panel holds about 83,000 compounds, 20% with a hit somewhere; the sample as a whole holds those more often.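 Testing used 96-well plates and a 48-hour single-concentration exposure. Example: -40 means 40% of the starting cells died.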 Unmarked numbers belong to inactive results. The source made the active and inactive calls. Rule for the calls: active = growth percent below 10; inactive = the rest.

The subject of this assay is NCI-H23 lung. Kind of assay: NCI-60 one-dose screen, 48 h (100 = growth as untreated, 0 = no growth, -100 = all killed). As to conditions: 10 µM unless noted.
Regarding `COc1cc(Cn2ncc3ccc(NC(=O)c4cc5ccccc5oc4=N)cc32)cc(OC)c1OC`, the growth is 80.8%.

`N=C1C(c2nc(-c3ccc(Br)cc3)cs2)=C(O)CN1Cc1cccnc1`: the growth was 81.9%.

Regarding `COc1ccc(/C=C/c2c(C(=O)/C=C/c3cccs3)c(C)nc3ccccc23)cc1`, the growth was 67.3%.

With `N#C/C(=C\c1ccc(Br)cc1)n1nnc2cc(F)c(F)cc21`, the growth is 28.5%.

In the case of `C[C@@H]1N=C(c2ccc3ccccc3n2)Nc2nc3ccccn3c2C1=O`, the growth is 86.3%.

For `CCCCc1ccc(Nc2ccc(Nc3ccc(CCCC)cc3S(=O)(=O)O)c3c2C(=O)c2ccccc2C3=O)c(S(=O)(=O)O)c1`, the growth was 91.3%.

In the case of `COc1ccc(OC)c2c1[nH]c(=O)c1c3ncccc3cn21`, the growth was 34.4%.

Take `COc1ccc(NC(=O)CSc2nc(C)c(C(C)=O)n2-c2ccc(Cl)cc2)cc1`: the growth is 90.6%.

As for `COc1cccc(-c2nn(-c3ccccc3)cc2-c2ccnc(NCCNC(=O)Nc3cccc(C(F)(F)F)c3)c2)c1`, the growth is 35.8%.

Take `O=C(NCCCNc1cc(-c2cn(-c3ccccc3)nc2-c2cccc(O)c2)ccn1)c1ccccc1`: the growth was 46%.

With `Cc1cc(NCc2cc(Nc3ccnc4cc(Cl)ccc34)ccc2F)nc(N2CCCC2)n1`, the growth is 32.9%.

As to `Oc1ccc(CN2CCC(N3CCOCC3)CC2)c2cccnc12`, the growth was 15.2%.

For the compound `CCN(CC)c1nc(SCC(=O)Nc2nc3ccc(C)cc3s2)nc(-c2ccccc2)c1C#N`, the growth was 103%.

`Clc1cccc(Cl)c1C(Nc1nc2ccccc2s1)Nc1nc2ccccc2s1`: the growth is 101%.

Turning to `C[C@H]1[C@H]2[C@H]3CC[C@@H]4[C@@]5(C)C/C(=C/c6cccnc6)C(=O)C(C)(C)[C@@H]5CC[C@@]4(C)[C@]3(C)CC[C@]23CO[C@]1(C)[C@@H](C(=O)/C=C\c1cccnc1)C3`, the growth was -48.7% (active).

Consider `O=c1ccn2nc3ccccc3c2[nH]1`, for which the growth is 94.6%.

Consider `COc1ccccc1NC(=O)N/C(N)=N/c1nc2ccccc2s1`, for which the growth was 33%.

For the compound `COc1c(CCC[P+](c2ccccc2)(c2ccccc2)c2ccccc2)cc2c(c1OC)OCO2`, the growth is 2.87% (active).

`COc1ccc(C(=O)Nn2c(NCC(=O)N3c4ccccc4Sc4ccccc43)nnc2-c2ccc(O)cc2)cc1`: the growth was 94.4%.

For `COc1ccc(-c2nc3c(c(=O)n2C(C)=O)C(c2ccc(Cl)cc2)c2sc4c(Cl)cccc4c2O3)cc1` (stereo not given), the growth is 3.67% (active).

Turning to `Cc1nc2c(c(N3CCCc4ccccc43)n1)CCC2`, the growth was 25.5%.

For the compound `CC1=C([Se]CC(OC(=O)CC[Se]c2ccccc2)C(=O)NCCCCCC(=O)OCc2ccccc2)C(=O)c2ccccc2C1=O` (stereo not given), the growth is 10%.

`Cc1cc(NCCCCNc2ccnc3cc(Cl)ccc23)nc(Nc2ccc(C(=O)N3CCCC3)cc2)n1`: the growth is 81.4%.

With `Cc1ccc(N(C(=O)CCc2c[nH]c3ccccc23)[C@H](C(=O)Nc2ccc(Cl)cc2)c2cccc([N+](=O)[O-])c2)cc1`, the growth was 92.8%.

Turning to `O=c1[nH]c2ccccc2n1C1CCN(CCOc2ccccc2)CC1`, the growth is 93%.

On to `c1ccc2c(c1)nc(CN1CCOCC1)n1cc(N3CCCC3)nc21`, for which the growth was 94%.

In the case of `CC/C=C1/C(=O)C=C[C@@H]1C/C=C\CCCC(=O)O`, the growth was 85.5%.

Take `COC(=O)[C@]12CC[C@@H](C)[C@H](C)[C@@H]1C1=CC[C@@H]3[C@@]4(C)C(C=O)=C[C@@](C)(COS(C)(=O)=O)C4[C@H](O)C[C@@]3(C)[C@]1(C)CC2` (stereo not given in full): the growth was -50.1% (active).

On to `CCCCCCCCn1ccc2cc(NC(=O)Cn3cc(CN4CCCC4)nn3)ccc21`, for which the growth was 87.3%.

`CCCCCCCOc1c(OC)cc(C2CC(=O)Nc3c2c(C)nn3-c2nc3ccccc3[nH]2)cc1OC` (stereo not given): the growth was -2.79% (active).

As to `COc1cc(-c2nc(N3CCN(C)CC3)c3ccccc3n2)cc(OC)c1OC`, the growth is 74.4%.

For the compound `CCC(CO)Nc1nc2ccc(Cl)cc2c2ccccc12` (stereo not given), the growth was 73.9%.

`NS(=O)(=O)c1ccc(-n2nc(C(=O)N/N=C\c3ccc(F)cc3)cc2-c2ccc(Cl)cc2)cc1`: the growth is 84.2%.

As for `O=S(=O)(NCCCNc1cc(-c2c(-c3cccc(O)c3)nc3sccn23)ccn1)c1cccc(Cl)c1`, the growth was 49.1%.

For the compound `CC(=O)n1c(-c2ccc(Cl)cc2)nc2c(c1=O)C(c1ccc(Cl)cc1)c1sc3c(Cl)cccc3c1O2` (stereo not given), the growth is -0.859% (active).

For the origin of these results see PubChem BioAssay (NCI).
